# Active and inactive are the calls of the source.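 Rule for the calls: active = compound that significantly cut labelled fatty acid release from lipid-loaded liver cells compared with solvent alone; inactive = the rest.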
# Assay: Secondary Assay for lipid storage modulators. NEFA Incorporation/Release.
# Details: AML12 cells, [3H]oleic acid NEFA release, at 5 µM, stronger effect = lower value
# From the text: Data Source: University of Maryland BioAssay Type: Secondary Description: NIH Molecular Libraries Probe Production Centers Network [MLPCN] NIH Chemical Genomics Center [NCGC] Assay Submitter (PI): Carole Sztalryd; GRECC/Geriatrics, Veterans Affairs Medical Center, Department of Medicine, School of Medicine, University of Maryland, Baltimore, Maryland, USA. Beller, Mathias; Max-Planck-Institut fur Biophysikalische Chemie, Germany. NCGC Assay Overview: Storing lipids as a reservoir for energy or the anabolism of elementary metabolites is a common feature of probably all cells and is conserved from bacteria to humans. The universal cellular lipid storage organelle is the so-called lipid storage droplet (LD). Although ubiquitous, LDs share a simple structure composed of a hydrophobic core that harbors the storage lipids, which is shielded by a droplet-specific phospholipid monolayer to which proteins are attached. The current model of LD biogenesis involves an incorporation of the lipid core into the membrane leaflets of the endoplasmic reticulum (ER) followed by a subsequent budding-like maturation of a LD, which ultimately pinches off. Once released, LD volume can increase by localized lipogenesis or fusion of existing droplet. Storage lipids are re-mobilized enzymatically by lipase activity. Lipase regulation in the adipocyte is heavily studied and involves multiple components including catecholamine signaling, the LD-associated proteins Perilipin and comparative gene identification (CGI-58) and at least two lipases named hormone sensitive lipase (HSL) and adipocyte triglyceride lipase (ATGL). LD regulation outside of the adipocyte is poorly understood and only few components are known. However, there is an urgent need to learn more about ectopic fat depots as mislocalized storage of lipids, for example in the liver or muscle, is an eminent health problem associated with insulin resistance or the metabolic syndrome. We developed a laser-scanning cytometer assay to enable 1,536-well screening and combined the results of the small molecules screen with an RNAi database based on lipid storage. […]
# Assay Protocol Summary: Measurements of NEFA released from lipid droplets or incorporated into the TG fraction were performed as previously described. […] Lipolysis was determined by measuring radioactivity released into the media in 1 h. […] Lipids were extracted by the Bligh-Dyer method, and 10% of the total lipid was analyzed by thin layer chromatography. AML12 cells treated with or without specific siRNAs were additionally incubated with either vehicle (DMSO), 5 uM of Exo1 (12.5 mg/ml DMSO), or BFA (10 mg/ml DMSO) during the time of radioactivity release into the media (2 h). NEFA incorporation into the TG fraction and NEFA release are calculated as […]/mg protein. […]
compound,measurement,setting,value
COC(=O)c1ccccc1NC(=O)c1ccc(F)cc1,NEFA release change,,-0.35 nmol/mg (active)
same,NEFA release change,gammaCOP siRNA treatment,-0.3 nmol/mg
same,NEFA release change,measured here: ATGL siRNA treatment,-0.63 nmol/mg
same,NEFA release change,measured here: control siRNA treatment,-0.47 nmol/mg
